In paper PMC7862700, “An all-to-all approach to the identification of sequence-specific readers for epigenetic DNA modifications on cytosine”:

Assays:
Experiment in all cases: DAPPL (digital affinity profiling via proximity ligation, sequencing); 10 mM Tris-HCl pH 7.5, 50 mM NaCl, 1 mM DTT, 4% glycerol, room temperature, 30 min; GST-TFs on glutathione beads, 16-mer random dsDNA library, 0.1% formaldehyde crosslink after washing; high values mean tight binding
Conditions in all cases: protein: recombinant; tags: N-terminal GST; dsDNA, one strand shown
ELK1 = molecular target: T1, ELK1 (Homo sapiens, UniProt P19419 1-428)
T1 sequence: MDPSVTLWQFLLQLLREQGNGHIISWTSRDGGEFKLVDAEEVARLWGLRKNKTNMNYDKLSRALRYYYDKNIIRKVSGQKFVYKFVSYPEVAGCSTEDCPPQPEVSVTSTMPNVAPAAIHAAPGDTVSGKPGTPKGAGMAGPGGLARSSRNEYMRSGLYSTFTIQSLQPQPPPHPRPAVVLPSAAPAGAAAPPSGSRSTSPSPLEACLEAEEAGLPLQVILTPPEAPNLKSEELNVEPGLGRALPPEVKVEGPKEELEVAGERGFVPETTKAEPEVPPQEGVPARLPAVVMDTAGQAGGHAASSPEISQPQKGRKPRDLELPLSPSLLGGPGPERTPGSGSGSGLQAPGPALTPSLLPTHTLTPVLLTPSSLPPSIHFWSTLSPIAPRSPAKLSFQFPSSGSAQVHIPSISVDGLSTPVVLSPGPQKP
Outline: (§1)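 A tag-only sample was pooled with DNA-barcoded human transcription factors that had been expressed in yeast as GST fusions and captured on glutathione beads. The pools were incubated for 30 min at room temperature with 200 nmole of a random double-stranded 16-mer DNA library in Tris/NaCl/DTT/glycerol buffer, then washed, crosslinked with 0.1% formaldehyde, proximity-ligated (BsaI/T4 ligase, 1 h, 37 °C), PCR-amplified and sequenced on an Illumina NextSeq500. Binding signal is each hexamer's read frequency for a factor divided by its frequency for the tag-only sample.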

GABPA = molecular target: T2, GABPA (Homo sapiens, UniProt Q06546 1-454)
T2 sequence: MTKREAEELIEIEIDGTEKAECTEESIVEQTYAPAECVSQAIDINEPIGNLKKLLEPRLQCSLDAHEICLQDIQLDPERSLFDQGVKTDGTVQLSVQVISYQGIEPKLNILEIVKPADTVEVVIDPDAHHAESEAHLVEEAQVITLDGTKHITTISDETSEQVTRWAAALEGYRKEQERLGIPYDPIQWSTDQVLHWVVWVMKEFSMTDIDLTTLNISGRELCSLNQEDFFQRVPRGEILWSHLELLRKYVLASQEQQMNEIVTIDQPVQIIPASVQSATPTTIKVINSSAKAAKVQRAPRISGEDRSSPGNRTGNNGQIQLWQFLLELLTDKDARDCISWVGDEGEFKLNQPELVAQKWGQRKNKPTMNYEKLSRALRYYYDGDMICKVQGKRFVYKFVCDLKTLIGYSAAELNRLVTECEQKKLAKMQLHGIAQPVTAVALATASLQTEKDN
Outline: as §1

ERG = molecular target: T3, ERG (Homo sapiens, UniProt P11308 1-479)
T3 sequence: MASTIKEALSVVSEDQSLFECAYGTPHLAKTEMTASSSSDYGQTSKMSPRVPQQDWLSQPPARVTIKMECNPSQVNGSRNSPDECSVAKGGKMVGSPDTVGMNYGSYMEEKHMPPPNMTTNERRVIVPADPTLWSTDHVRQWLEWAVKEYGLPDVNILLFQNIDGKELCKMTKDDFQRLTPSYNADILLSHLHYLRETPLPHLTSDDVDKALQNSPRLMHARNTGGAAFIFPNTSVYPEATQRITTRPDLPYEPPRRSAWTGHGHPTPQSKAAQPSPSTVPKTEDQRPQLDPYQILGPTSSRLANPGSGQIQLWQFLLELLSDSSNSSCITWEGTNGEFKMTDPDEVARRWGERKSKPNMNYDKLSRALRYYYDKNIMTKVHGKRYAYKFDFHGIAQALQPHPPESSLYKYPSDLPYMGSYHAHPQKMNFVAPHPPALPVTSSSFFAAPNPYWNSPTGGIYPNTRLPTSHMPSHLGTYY
Outline: as §1

ELF1 = ELF1 (Homo sapiens, UniProt P32519 1-619)
Chain of ELF1 (P32519 whole entry): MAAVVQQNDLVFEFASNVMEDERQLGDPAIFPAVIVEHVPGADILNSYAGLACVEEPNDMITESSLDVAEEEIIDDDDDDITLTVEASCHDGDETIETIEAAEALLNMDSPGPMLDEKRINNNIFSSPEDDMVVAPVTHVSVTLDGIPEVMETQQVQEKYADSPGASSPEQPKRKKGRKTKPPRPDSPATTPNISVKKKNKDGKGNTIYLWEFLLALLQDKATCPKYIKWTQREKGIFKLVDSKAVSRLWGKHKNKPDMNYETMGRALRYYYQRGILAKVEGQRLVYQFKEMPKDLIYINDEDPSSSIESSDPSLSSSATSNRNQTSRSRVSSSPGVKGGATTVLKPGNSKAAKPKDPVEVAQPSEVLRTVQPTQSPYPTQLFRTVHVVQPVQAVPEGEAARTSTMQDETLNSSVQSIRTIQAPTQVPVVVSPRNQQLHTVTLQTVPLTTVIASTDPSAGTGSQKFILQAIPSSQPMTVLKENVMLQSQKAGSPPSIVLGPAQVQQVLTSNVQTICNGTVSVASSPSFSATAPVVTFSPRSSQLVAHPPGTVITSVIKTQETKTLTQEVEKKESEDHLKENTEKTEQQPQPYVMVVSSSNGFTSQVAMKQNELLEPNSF
Outline: as §1

EHF = molecular target: T4, EHF (Homo sapiens, UniProt Q9NZC4 1-300)
T4 sequence: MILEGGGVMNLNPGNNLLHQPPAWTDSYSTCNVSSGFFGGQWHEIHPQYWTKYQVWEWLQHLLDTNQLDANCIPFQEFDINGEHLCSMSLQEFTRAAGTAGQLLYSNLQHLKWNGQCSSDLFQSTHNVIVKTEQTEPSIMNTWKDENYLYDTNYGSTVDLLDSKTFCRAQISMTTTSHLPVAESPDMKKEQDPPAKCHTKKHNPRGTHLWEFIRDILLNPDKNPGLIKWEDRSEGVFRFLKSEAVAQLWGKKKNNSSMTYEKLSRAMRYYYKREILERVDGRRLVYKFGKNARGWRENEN
Outline: as §1

SPIB = SPIB (Homo sapiens, UniProt Q01892 1-262)
Chain of SPIB (Q01892 whole entry): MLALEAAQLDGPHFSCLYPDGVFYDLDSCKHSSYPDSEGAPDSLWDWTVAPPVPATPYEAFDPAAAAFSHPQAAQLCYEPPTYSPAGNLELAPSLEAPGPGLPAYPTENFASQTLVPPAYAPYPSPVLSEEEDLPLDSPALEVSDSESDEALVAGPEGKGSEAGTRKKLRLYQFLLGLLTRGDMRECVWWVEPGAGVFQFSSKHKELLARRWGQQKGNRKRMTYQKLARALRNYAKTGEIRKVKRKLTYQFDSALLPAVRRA
Outline: as §1

FEV = molecular target: T5, FEV (Homo sapiens, UniProt Q99581 1-238)
T5 sequence: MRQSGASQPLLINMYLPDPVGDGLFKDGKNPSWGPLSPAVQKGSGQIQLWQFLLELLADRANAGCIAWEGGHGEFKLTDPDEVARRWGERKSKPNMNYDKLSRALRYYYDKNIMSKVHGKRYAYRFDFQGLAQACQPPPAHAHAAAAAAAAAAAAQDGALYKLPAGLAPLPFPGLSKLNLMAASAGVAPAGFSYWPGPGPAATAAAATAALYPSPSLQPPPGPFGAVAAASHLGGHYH
Outline: as §1

ETV5 = ETV5 (Homo sapiens, UniProt P41161 1-510)
Chain of ETV5 (P41161 whole entry): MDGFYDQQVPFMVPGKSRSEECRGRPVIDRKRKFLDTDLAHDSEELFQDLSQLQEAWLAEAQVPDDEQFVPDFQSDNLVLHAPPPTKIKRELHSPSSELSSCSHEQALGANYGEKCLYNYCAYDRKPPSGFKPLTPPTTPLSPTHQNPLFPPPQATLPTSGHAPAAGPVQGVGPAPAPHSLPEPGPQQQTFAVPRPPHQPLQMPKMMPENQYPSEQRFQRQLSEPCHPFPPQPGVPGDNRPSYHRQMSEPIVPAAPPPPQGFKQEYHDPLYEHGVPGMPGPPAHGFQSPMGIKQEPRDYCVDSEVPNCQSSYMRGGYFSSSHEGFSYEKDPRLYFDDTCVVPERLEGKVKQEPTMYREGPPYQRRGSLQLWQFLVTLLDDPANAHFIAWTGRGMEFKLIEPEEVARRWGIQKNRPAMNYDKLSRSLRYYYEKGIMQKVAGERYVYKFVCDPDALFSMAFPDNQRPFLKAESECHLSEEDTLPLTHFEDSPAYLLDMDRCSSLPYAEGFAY
Outline: as §1

ELF4 = ELF4 (Homo sapiens, UniProt Q99607 1-663)
Chain of ELF4 (Q99607 whole entry): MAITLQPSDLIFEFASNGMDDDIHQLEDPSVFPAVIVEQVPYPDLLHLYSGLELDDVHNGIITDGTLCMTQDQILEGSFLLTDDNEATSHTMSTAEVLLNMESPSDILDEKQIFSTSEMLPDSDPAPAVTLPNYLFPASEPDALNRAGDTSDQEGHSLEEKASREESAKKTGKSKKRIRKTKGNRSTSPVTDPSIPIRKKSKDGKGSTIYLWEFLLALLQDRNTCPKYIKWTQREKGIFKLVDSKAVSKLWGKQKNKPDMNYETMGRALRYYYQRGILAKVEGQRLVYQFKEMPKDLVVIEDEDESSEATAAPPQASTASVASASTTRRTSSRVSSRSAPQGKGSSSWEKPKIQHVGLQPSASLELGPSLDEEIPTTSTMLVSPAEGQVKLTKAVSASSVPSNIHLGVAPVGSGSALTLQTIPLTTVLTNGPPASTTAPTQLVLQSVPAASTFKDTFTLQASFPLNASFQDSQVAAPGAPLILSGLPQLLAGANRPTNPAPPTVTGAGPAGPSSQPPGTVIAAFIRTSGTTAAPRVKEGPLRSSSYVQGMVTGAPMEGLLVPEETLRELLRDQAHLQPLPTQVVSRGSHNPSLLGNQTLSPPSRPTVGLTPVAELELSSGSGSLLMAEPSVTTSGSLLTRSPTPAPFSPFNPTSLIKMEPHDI
Outline: as §1

ETV2 = molecular target: T6, ETV2 (Homo sapiens, UniProt O00321 1-342)
T6 sequence: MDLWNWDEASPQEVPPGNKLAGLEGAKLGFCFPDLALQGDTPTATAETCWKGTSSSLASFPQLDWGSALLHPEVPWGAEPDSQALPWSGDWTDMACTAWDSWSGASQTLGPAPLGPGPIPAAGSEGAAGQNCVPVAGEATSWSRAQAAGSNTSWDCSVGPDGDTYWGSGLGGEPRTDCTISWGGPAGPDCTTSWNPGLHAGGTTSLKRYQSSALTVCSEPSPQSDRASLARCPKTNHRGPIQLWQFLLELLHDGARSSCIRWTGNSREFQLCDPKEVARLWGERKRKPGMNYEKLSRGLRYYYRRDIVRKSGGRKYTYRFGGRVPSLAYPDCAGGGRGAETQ
Outline: as §1

ETV3L = molecular target: T7, ETV3L (Homo sapiens, UniProt Q6ZN32 1-361)
T7 sequence: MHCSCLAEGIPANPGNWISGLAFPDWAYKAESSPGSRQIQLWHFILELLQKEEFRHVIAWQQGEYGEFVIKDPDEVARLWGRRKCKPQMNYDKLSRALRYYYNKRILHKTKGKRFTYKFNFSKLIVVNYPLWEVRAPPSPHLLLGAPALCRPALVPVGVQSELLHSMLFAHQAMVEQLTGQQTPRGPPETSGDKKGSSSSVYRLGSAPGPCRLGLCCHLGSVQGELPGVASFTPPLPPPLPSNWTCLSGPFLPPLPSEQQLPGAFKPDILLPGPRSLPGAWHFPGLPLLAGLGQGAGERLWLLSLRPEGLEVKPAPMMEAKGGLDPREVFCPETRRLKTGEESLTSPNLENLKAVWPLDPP
Outline: as §1

ETS2 = molecular target: T8, ETS2 (Homo sapiens, UniProt P15036 1-469)
T8 sequence: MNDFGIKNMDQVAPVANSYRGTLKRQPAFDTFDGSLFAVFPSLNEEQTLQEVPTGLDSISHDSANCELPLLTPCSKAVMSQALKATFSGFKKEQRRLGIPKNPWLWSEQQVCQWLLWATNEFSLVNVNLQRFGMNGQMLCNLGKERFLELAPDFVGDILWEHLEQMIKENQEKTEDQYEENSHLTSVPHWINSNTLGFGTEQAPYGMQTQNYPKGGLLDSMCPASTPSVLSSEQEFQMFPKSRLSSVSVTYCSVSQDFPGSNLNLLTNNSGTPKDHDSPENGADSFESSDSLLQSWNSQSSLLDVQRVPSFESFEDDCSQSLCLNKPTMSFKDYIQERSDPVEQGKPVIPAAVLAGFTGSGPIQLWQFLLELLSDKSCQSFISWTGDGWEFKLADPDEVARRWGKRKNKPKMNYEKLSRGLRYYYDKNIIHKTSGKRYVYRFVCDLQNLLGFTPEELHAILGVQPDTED
Outline: as §1

SPDEF = molecular target: T9, SPDEF (Homo sapiens, UniProt O95238 1-335)
T9 sequence: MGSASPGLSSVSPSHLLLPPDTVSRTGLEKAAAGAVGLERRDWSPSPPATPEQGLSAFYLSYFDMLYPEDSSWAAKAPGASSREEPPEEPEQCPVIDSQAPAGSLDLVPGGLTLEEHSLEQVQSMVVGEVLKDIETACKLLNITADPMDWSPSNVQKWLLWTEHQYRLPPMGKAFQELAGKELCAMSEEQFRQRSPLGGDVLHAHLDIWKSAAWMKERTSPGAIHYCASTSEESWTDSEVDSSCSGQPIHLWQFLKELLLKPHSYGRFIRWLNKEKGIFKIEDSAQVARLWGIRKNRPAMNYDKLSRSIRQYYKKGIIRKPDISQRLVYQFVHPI
Outline: as §1

ETV3 = molecular target: T10, ETV3 (Homo sapiens, UniProt P41162-2 1-143)
T10 sequence: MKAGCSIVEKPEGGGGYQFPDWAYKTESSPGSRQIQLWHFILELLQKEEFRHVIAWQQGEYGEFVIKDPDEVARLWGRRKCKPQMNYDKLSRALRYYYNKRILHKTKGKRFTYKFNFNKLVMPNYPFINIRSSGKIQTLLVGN
Outline: as §1

ETV6 = ETV6 (Homo sapiens, UniProt P41212 1-452)
Chain of ETV6 (P41212 whole entry): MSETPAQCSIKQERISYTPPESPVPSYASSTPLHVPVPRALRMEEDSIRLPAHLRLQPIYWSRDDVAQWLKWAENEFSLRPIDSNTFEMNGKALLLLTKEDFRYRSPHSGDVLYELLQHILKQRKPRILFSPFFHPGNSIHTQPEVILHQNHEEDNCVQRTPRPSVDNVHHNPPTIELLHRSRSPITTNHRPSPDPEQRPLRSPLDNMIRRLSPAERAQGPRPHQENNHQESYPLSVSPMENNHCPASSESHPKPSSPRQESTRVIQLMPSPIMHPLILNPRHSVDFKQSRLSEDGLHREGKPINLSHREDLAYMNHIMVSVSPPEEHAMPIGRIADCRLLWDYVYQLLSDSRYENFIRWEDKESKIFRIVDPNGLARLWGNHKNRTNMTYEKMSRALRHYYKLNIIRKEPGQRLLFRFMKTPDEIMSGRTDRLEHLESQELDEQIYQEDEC
Outline: as §1

## AGGACC
ELK1
  binding signal: 1.07 fold enrichment (6-mer frequency, TF over GST control)
GABPA
  binding signal: 1.07 fold enrichment (6-mer frequency, TF over GST control)
ERG
  binding signal: 1.09 fold enrichment (6-mer frequency, TF over GST control)
ELF1
  binding signal: 1.06 fold enrichment (6-mer frequency, TF over GST control)
EHF
  binding signal: 1.02 fold enrichment (6-mer frequency, TF over GST control)
SPIB
  binding signal: 1.05 fold enrichment (6-mer frequency, TF over GST control)
FEV
  binding signal: 1.07 fold enrichment (6-mer frequency, TF over GST control)
ETV5
  binding signal: 1.04 fold enrichment (6-mer frequency, TF over GST control)
ELF4
  binding signal: 1.06 fold enrichment (6-mer frequency, TF over GST control)
ETV2
  binding signal: 1.18 fold enrichment (6-mer frequency, TF over GST control)
ETV3L
  binding signal: 1.07 fold enrichment (6-mer frequency, TF over GST control)
ETS2
  binding signal: 1.04 fold enrichment (6-mer frequency, TF over GST control)
SPDEF
  binding signal: 1.06 fold enrichment (6-mer frequency, TF over GST control)
ETV3
  binding signal: 1.03 fold enrichment (6-mer frequency, TF over GST control)
ETV6
  binding signal: 1.02 fold enrichment (6-mer frequency, TF over GST control)
